Compound activity from PubChem.
A selection: hits, their analogues and other compounds. The true share with any hit is near 3%.
C8 TRAIL sens: sensitizes caspase-8 expressing cells to TRAIL. NB7+C8 cells + TRAIL, ATPlite viability luminescence. inhibition (viability loss, TRAIL sensitization), % at 10 µM. 1% of 360,000 active;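 active means compounds causing at least 50% loss of cell viability in the single-dose screen, relative to plate controls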
SENP8 block-1: inhibitors of human SENP8 protease; purified SENP8, Z-RLRGG-aminoluciferin cleavage, luminescence; inhibition, % at 10 µM; 1.2% of 330,000 active; Q96LD8; in the data active means inhibition above about 50%
Target sequence (Q96LD8 whole entry, looked up): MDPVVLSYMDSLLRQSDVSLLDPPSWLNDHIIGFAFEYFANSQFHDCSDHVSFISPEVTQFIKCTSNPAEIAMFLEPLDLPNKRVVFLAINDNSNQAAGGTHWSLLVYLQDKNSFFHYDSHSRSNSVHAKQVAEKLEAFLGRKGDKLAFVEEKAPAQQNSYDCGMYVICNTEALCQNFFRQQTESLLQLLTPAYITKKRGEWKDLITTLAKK
SENP8 block-2: blocks human SENP8 cleavage of Nedd8 substrate. Q96LD8. recombinant SENP8, Nedd8 substrate fluorescence. inhibition, % at 20 µM. 0.64% of 360,000 active. AID 602440; in the data active means inhibition mostly above about 40%, no sharp cut-off; inactive means mostly below about 27%
SENP7 inh: inhibitors of human SENP7 protease; AID 434973; inhibition, % at 5 µM; Q9BQF6; 1.5% of 330,000 active; recombinant SENP7, Z-RLRGG-aminoluciferin luminescence, 40 min;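 active means inhibition above about 50% at the single test dose, limit read from the data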;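 further: plate controls were DMSO with enzyme for no effect and no enzyme buffer wells for full effect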
SENP6 inh: SENP6 protease inhibition; AID 2599; Q9GZR1; inhibition, % at 10 µM; 1.8% of 330,000 active; Recombinant SENP6 catalytic domain, aminoluciferin luminescence;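 active means inhibition above about 50% at the single tested dose, limit read from the data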;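 further: plate controls were DMSO wells with enzyme for no effect and DMSO wells lacking enzyme for full effect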
PPC-1+TRAIL kill: compounds killing PPC-1 cancer cells with TRAIL present (potentiator screen, no TRAIL-free arm); PPC-1 cells + TRAIL, ATPLite viability luminescence; cell killing (% activity), % at 4 µM or 5 µM; 0.41% of 220,000 active; AID 1443;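 active means cell killing above 50% in the first pass at 4 µM, then a duplicate retest at 5 µM averaging 50% or more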;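 further: plate controls were cells with TRAIL plus DMSO for no effect and medium-only wells lacking cells for full effect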
SENP8 confirm: human SENP8 inhibition, confirmed. shares compounds with SENP7 inh. Recombinant SENP8, Z-RLRGG-aminoluciferin luminescence, 60 min. inhibition, % at 12.5 µM. 40% of 6,200 active;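 active means mean inhibition across replicates above about 50%, limit read from the data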
SENP6 confirm: confirmation of human SENP6 protease inhibitors. inhibition, % at 12.5 µM. 58% of 6,200 active. recombinant SENP6, Z-RLRGG-aminoluciferin luminescence. shares compounds with SENP7 inh. AID 488915
SENP7 conf: human SENP7 inhibition, confirmed; shares compounds with SENP7 inh; recombinant SENP7, Z-RLRGG-aminoluciferin luminescence, 40 min; inhibition, % at 12.5 µM; 69% of 6,200 active
Casp3 select: inhibits human caspase-3 in SENP selectivity test | shares compounds with SENP7 inh | purified caspase-3, Z-DEVD-aminoluciferin luminescence, 60 min | inhibition, % at 12.5 µM | 60% of 6,200 active | AID 488918;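 active means mean inhibition above about 50%, limit read from the data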;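 further: plate controls were enzyme with DMSO for no effect and wells without caspase-3 for full effect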
Target sequence (P42574 28-227 limits assumed): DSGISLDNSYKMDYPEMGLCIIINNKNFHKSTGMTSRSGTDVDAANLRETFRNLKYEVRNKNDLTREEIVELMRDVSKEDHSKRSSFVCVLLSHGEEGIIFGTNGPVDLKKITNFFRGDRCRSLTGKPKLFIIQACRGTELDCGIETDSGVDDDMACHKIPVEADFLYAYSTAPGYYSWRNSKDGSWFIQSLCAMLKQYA
Luc interf: luminescence interference (SENP counter-screen); shares compounds with SENP7 inh; Pre-incubated SENP8/Z-RLRGG-aminoluciferin, luciferase luminescence interference; inhibition, % at 12.5 µM; 39% of 6,200 active; AID 488919;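 active means mean inhibition above about 50% when retested at one dose, limit read from the data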;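 further: plate controls were DMSO wells with completed reaction for no effect and substrate without enzyme for full effect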
* hit, by the source's call.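 How the source made its calls, unless noted: active means mean inhibition above about 50% in the one-dose retest (limit read from the data); inactive means the rest.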

CC(C)C(NC(=O)C(C)N1C(=O)c2ccccc2C1=O)c1ccccc1 (stereo unspecified) was read as C8 TRAIL sens 6, SENP8 block-1 -5, SENP8 block-2 8, SENP7 inh -7 and SENP6 inh -4.
Screening CC(=O)/C(N=Nc1ccc(SC(F)F)cc1)=C(\C)O returned C8 TRAIL sens -4, SENP8 block-1 45, SENP8 block-2 24, SENP7 inh 48, SENP6 inh 66*, PPC-1+TRAIL kill 11, SENP8 confirm 46, SENP6 confirm 64*, SENP7 conf 60*, Casp3 select 62* and Luc interf 39.
O=Cc1ccc(OCc2ccc3c(c2)OCO3)cc1 was read as C8 TRAIL sens 6, SENP8 block-1 62*, SENP8 block-2 32, SENP7 inh 71*, SENP6 inh 77*, SENP8 confirm 73*, SENP6 confirm 73*, SENP7 conf 92*, Casp3 select 81* and Luc interf 83*.
Cc1cc(C)cc(CC(=O)N2CCC2(C)C(=O)NS(=O)(=O)c2cccc(F)c2)c1 (stereo unspecified) was read as C8 TRAIL sens 6 and SENP8 block-2 20.
`Oc1ccccc1-c1cc(-c2ccc3c(c2)OCCO3)n[nH]1` gave C8 TRAIL sens 53*, SENP8 block-1 95*, SENP8 block-2 12, SENP7 inh 1, SENP6 inh 97*, PPC-1+TRAIL kill 43, SENP8 confirm 97*, SENP6 confirm 99*, SENP7 conf 103*, Casp3 select 92* and Luc interf 68*.
Screening CCOC(=O)c1ccc(NCc2nc3ccccc3[nH]2)cc1 returned C8 TRAIL sens 39, SENP8 block-1 85*, SENP8 block-2 -46, SENP7 inh 58*, SENP6 inh 93*, PPC-1+TRAIL kill -8, SENP8 confirm 67*, SENP6 confirm 61*, SENP7 conf 83*, Casp3 select 68* and Luc interf 71*.
For O=C(NC1CCCCC1)c1n[nH]c2c1CCCCC2 the results were C8 TRAIL sens 78*, SENP8 block-1 84*, SENP8 block-2 12, SENP7 inh 90*, SENP6 inh 89*, SENP8 confirm 86*, SENP6 confirm 86*, SENP7 conf 97*, Casp3 select 94* and Luc interf 73*.
COc1ccc2oc(=O)c(-c3nc(C)cs3)cc2c1 was read as C8 TRAIL sens 10, SENP8 block-1 75*, SENP8 block-2 -294, SENP7 inh 92*, SENP6 inh 48, PPC-1+TRAIL kill -11, SENP8 confirm -11, SENP6 confirm 21, SENP7 conf 24, Casp3 select 32 and Luc interf 12.
Screening COc1ccc(-c2cc(C(=O)N3CCOCC3)no2)cc1 returned C8 TRAIL sens 51*, SENP8 block-1 42, SENP8 block-2 9, SENP7 inh 55*, SENP6 inh 51*, SENP8 confirm 54*, SENP6 confirm 52*, SENP7 conf 83*, Casp3 select 79* and Luc interf 53*.
Screening CN(C(=O)COC(=O)c1ccc(Cl)s1)C1(C#N)CCCCC1 returned C8 TRAIL sens 1, SENP8 block-1 5, SENP8 block-2 -8, SENP7 inh -9 and SENP6 inh -14.
Nc1ccc2oc(-c3cccc(Br)c3)nc2c1 was read as C8 TRAIL sens 20, SENP8 block-1 82*, SENP8 block-2 -428, SENP7 inh 90*, SENP6 inh 90*, PPC-1+TRAIL kill 20, SENP8 confirm 58*, SENP6 confirm 82*, SENP7 conf 98*, Casp3 select 74* and Luc interf 45.
For CCCn1c(SCC(=O)Nc2cc(S(=O)(=O)N3CCCCC3)ccc2C)n[nH]c1=O the results were C8 TRAIL sens -16, SENP8 block-1 -9, SENP8 block-2 0, SENP7 inh 0 and SENP6 inh -14.
O=C(Nc1cccc(O)c1)C(=O)Nc1ccccn1 was read as C8 TRAIL sens 71*, SENP8 block-1 87*, SENP8 block-2 16, SENP7 inh 97*, SENP6 inh 96*, PPC-1+TRAIL kill 42, SENP8 confirm 93*, SENP6 confirm 93*, SENP7 conf 100*, Casp3 select 96* and Luc interf 82*.
CC(C)CC1C(=O)N(Cc2cn(CCC3OCCO3)nn2)CCS(=O)(=O)N1Cc1ccc(-c2ccc(Cl)c(Cl)c2)cc1 (stereo unspecified) was read as C8 TRAIL sens 8 and SENP8 block-2 -11.
For O=C(Oc1ccccc1)c1ccc(NC(=O)c2ccco2)cc1 the results were C8 TRAIL sens 1, SENP8 block-1 66*, SENP8 block-2 5, SENP7 inh 91*, SENP6 inh 7, PPC-1+TRAIL kill 19, SENP8 confirm 33, SENP6 confirm 66*, SENP7 conf 85*, Casp3 select 78* and Luc interf 36.
`O=C(COC(=O)c1cc(=O)[nH]c(=O)[nH]1)Nc1ccccc1F` gave C8 TRAIL sens -14, SENP8 block-1 18, SENP8 block-2 -3, SENP7 inh -2 and SENP6 inh -13.
`CN(C)C(=S)Nc1ccc2c(c1)OCO2` gave C8 TRAIL sens 15, SENP8 block-1 8, SENP8 block-2 11, SENP7 inh 7, SENP6 inh 12 and PPC-1+TRAIL kill 3.
CCOc1ccc(NC(=S)Nc2cccc3cnccc23)cc1 was read as C8 TRAIL sens -4, SENP8 block-1 -3, SENP8 block-2 -42, SENP7 inh 63*, SENP6 inh 87*, PPC-1+TRAIL kill 34, SENP8 confirm 13, SENP6 confirm 33, SENP7 conf 22, Casp3 select 12 and Luc interf 16.
CC(=O)N1N=C(c2ccc(C)cc2)OC1c1ccc(C(C)C)cc1 (stereo unspecified) was read as C8 TRAIL sens -20, SENP8 block-1 -3, SENP8 block-2 5, SENP7 inh 66*, SENP6 inh 66*, PPC-1+TRAIL kill 8, SENP8 confirm 7, SENP6 confirm 11, SENP7 conf 32, Casp3 select 27 and Luc interf 21.
